Test results from PubChem BioAssay (EPA / NIEHS).
Results filed as inconclusive are left out. Calls of active or inactive are those of the source. How the source made its calls: active means hit-call score of the fitted dose curve at least 0.9, where 1 is the maximum; inconclusive means response in the unintended direction; inactive means score below 0.9.

What was measured:
[1] = VALA_MIGHUV1_ScratchOnly_CellCount: Viability Assessment in the VALA Sciences human Umbilical Vein Endothelial Cell Migration (MIGHUV) Assay, Scratch Wound Inhibited Recovery (AID 2284327)
How it was run: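 Hoechst-stained nuclei in the scratch wound were counted by high-content imaging after a 24 h recovery period. Scratched HUVEC monolayers received 6-point concentration series, triplicate, in 0.1% DMSO, fit against DMSO.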

[2] = VALA_MIGHUV1_ScratchOnly_WoundArea: VALA Sciences human Umbilical Vein Endothelial Cell Migration (MIGHUV) Assay, Area of Scratch Wound Inhibited Recovery (AID 2284336)
How it was run: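 Wound area remaining after 24 h recovery imaged by Hoechst nuclear fluorescence in scratched HUVEC cultures, chemicals added within 30 min of scratching across a 6-point series. Gain of signal fitted against 0.1% DMSO; cytochalasin D positive control.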

[3] = VALA_TUBIPS_Agonist_CellCount: Viability Assessment in the VALA Sciences human iPS-derived Endothelial Tubule Formation (TUBIPS) Agonism Assay (AID 2284338)

Measured: outcome

COCc1cnc(C2=NC(C)(C(C)C)C(=O)N2)c(C(=O)O)c1 (stereo not drawn)
inactive: [1] | [2] | [3]
